ROMK primary: modulators of human ROMK potassium channel | AID 1918 | 130,000 compounds, 2% hits | Tet-inducible ROMK, thallium flux fluorescence; actives lie on both sides | B-score at 10 µM;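 active = signal ratio slope over the read window, or its plate-corrected B-score, at least 3 SD from the plate mean, either direction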;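 note: B-score of the F/F0 ratio slope over 7 to 12 s after thallium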
Target sequence (P48048 whole entry, looked up): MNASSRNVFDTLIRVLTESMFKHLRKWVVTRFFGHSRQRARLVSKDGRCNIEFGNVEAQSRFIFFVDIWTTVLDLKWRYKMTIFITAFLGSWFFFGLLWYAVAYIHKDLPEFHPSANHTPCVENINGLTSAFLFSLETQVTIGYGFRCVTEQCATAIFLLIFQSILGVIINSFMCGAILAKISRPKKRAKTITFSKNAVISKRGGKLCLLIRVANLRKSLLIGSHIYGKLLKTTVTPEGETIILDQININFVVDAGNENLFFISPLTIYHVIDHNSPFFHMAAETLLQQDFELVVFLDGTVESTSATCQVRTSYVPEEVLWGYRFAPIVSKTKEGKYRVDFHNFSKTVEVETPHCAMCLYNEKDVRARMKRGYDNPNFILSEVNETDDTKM
INS promoter inh: TRM-6 insulin promoter activity inhibition | TRM-6 cells (human fetal islet line), insulin promoter-eGFP reporter, imaging; reporter expression induced with tamoxifen | inhibition, % at 2 µM | AID 1273 | 130,000 compounds, 0.9% hits;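 active = inhibition above the mean plus 3 SD, with well images judged a real hit on visual review, cut at about 60% in these data, passing the limit was not always enough; inconclusive = inhibition over the cutoff but images rejected on review; inactive = inhibition not above the cutoff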
HSV augment: HSV replication enhancement. maximum fold increase. HSV replication augmentation in cells, fold increase. 220,000 compounds, 0.005% hits. AID 1956; in the data active = maximum fold increase above about 1.5; inconclusive = no clear call, values can overlap the other calls; tested in PC3 cells
Insulin prom up: MIN6 insulin promoter up-regulation; 190,000 compounds, 0.3% hits; z-score at 5 µM; MIN6 insulin promoter-GFP reporter, high-content imaging; stronger effect = higher value; AID 1625;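 active = z-score above 3 at 5 µM with at least 500 cells counted in the well; inconclusive = wells under 500 cells, flagged as cytotoxic or low count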
TbHK1 inh: T. brucei hexokinase 1 inhibition. recombinant TbHK1, G6PDH-coupled NADH A340. inhibition, % at 10 µM. 220,000 compounds, 0.11% hits. AID 1430;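 active = inhibition of 50% or more in the single-dose primary screen; inactive = inhibition below 50%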
ROMK retest: confirmation of human ROMK potassium channel modulators. ROMK thallium flux, fluorescence ratio; stronger effect = lower value. shares compounds with ROMK primary. 3,000 compounds, 54% hits. normalized thallium flux (F/F0 slope) at 10 µM;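 active = Flux at 10 µM at least 3 SD below or above vehicle control mean in one or both replicates; inconclusive = no clear call, values can overlap the other calls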
Numbers without * were called inactive; i = inactive; ? = inconclusive; nt = no result given. The sample as a whole holds a higher share of hits than the screen did.

SMILES	ROMK primary	INS promoter inh	HSV augment	Insulin prom up	TbHK1 inh	ROMK retest
Cc1nn(Cc2ccc(F)cc2)c(C)c1NC(=O)CCCn1nc([N+](=O)[O-])cc1C	0.0523	18.2	i	0.03	2.5	nt
CC(=C\c1ccccc1)/C=C1/SC(=S)N(C(C(=O)O)C(C)C)C1=O (stereo not given)	nt	nt	i	0.82	-1.4	0.0888
CC1=C(C(=O)OC2CCCCC2)C(c2ccco2)C2=C(CC(C)(C)CC2=O)N1 (stereo not given)	nt	-16.1	i	0.6	-2.6	0.0757
Cc1noc(C)c1CCC(=O)N1CCCC(CCC(=O)NCc2ccccc2F)C1 (stereo not given)	1.04	8.7	i	nt	10.3	nt
CCOC(=O)C1=C(C)OC(N)=C(C#N)C1c1cccc(C)c1 (stereo not given)	0.0636	nt	i	0.63	-6.3	nt
COc1ccc2c(CC(=O)Nc3ccc(OC)nc3)coc2c1	-0.218	-45.5	i	-0.14	-6.8	nt
CCOC(=O)c1ccc(NC2=CC(=O)CC(c3ccco3)C2)cc1 (stereo not given)	0.00846	nt	i	-0.22	-18.3	nt
CN(C)c1ccc(/C=C2\CCC/C(=C\c3ccccc3)C2=O)cc1	nt	-120.4	?	nt	-4.8	?
CCCc1nnc(N2C(=O)c3cccc4cccc(c34)C2=O)s1	2.32*	-46.9	i	0.41	-20.8	0.0802
COc1ccc(NCC(=O)N/N=C2\CCCC(C)C2)cc1 (stereo not given)	2.09*	20.0	i	0.17	3.7	0.0769
CN(CC(=O)Nc1ccc(C(N)=O)cc1)CC(=O)Nc1ccccc1Br	6.1*	nt	i	-0.4	1.1	0.0746
O=C(/C=C/c1ccccc1Cl)c1cccnc1	-7.35*	-22.2	i	0.89	-26.5	0.044*
Cc1cc(NS(=O)(=O)c2ccc(NC(=O)CCSc3ccc(F)cc3)cc2)nc(C)n1	nt	nt	i	0.03	-8.3	nt
COC(=O)c1cc([N+](=O)[O-])c(-n2cncn2)c([N+](=O)[O-])c1	-7.82*	nt	i	0	-6.7	0.0428*
CCNC(=O)CC1C(=O)N(C)C(=S)N1NC(=O)c1ccc(Cl)cc1 (stereo not given)	nt	-67.6	i	-0.04	-0.3	0.0762
COc1cc(N2CCCC2)c(OC)cc1/C=c1/sc2nc3ccccc3n2c1=O	-2.52	nt	nt	16.8*	-15.0	0.0507*
COC(=O)/C=C1/SC(=NC(=O)c2ccc(F)cc2)NC1=O	nt	nt	i	-0.04	-83.5	0.0484*
CCOCCCn1c(=S)[nH]c2cc(C(=O)NCC(OC)OC)ccc2c1=O	-0.659	-33.3	i	1.44	-4.3	nt
CC(=O)C1=NN(c2ccccc2)C(c2ccc3c(c2)OCO3)N1c1ccc(N2CCOCC2)cc1 (stereo not given)	0.225	-3.9	i	0.73	-11.7	nt
N#C/C(=C\c1ccc(OC(=O)c2cccs2)cc1)c1nc2ccccc2[nH]1	-0.588	33.3	?	-0.39	13.0	nt
CC(=O)Nc1ccc(Nc2cc(C)nc3c(-c4ccc(Cl)cc4)c(C)nn23)cc1	-0.438	nt	i	0.32	-26.0	nt
Cc1ccc(S(=O)(=O)Nc2ccccn2)cc1[N+](=O)[O-]	-5.85*	nt	i	2.03	-7.7	0.0764
COc1ccc(-c2nnc(SCCC(=O)O)n2-c2ccccc2)cc1OC	0.426	-6.7	i	0.03	20.6	nt
CCCSc1sc(C(=O)OC)c(-c2cccs2)c1C#N	nt	nt	i	0.93	-5.3	nt
Brc1ccc(-c2ccc(/C=N/Nc3nc(N4CCOCC4)nc(N4CCOCC4)n3)o2)cc1	0.106	-66.7	i	0.14	-6.3	0.0747
SMILES	ROMK primary	INS promoter inh	HSV augment	Insulin prom up	TbHK1 inh	ROMK retest
O=C(NCc1cccnc1)c1ccccc1NS(=O)(=O)c1ccc(F)cc1F	nt	nt	i	-0.18	-10.9	nt
COc1cc(C(=O)NNC(=O)c2cc(C)[nH]n2)cc(OC)c1OC	1.36	nt	i	0.07	-3.0	nt
Cc1cc(/C=N/NC(N)=S)c(C)n1-c1ccc(Br)cc1	0.489	nt	i	nt	-6.0	nt
O=C(Nc1ccccc1)N(C1=NCCCCS1)c1ccccc1	nt	nt	i	0.66	-2.8	0.0726
COc1cc(CNCCCN2CCOCC2)cc(Br)c1OCc1ccc(Cl)cc1	-3.81*	nt	i	-0.7	13.4	?
Cc1ccc(C2=NOC(=O)/C2=C\c2ccc(C)o2)cc1	-3.74*	nt	i	0.22	3.4	0.0392*
O=C(CSCc1ccc(F)cc1)NCc1ccc(F)cc1	2.97*	0.0	i	-0.84	8.7	0.0788
CCOC(=O)c1c(C)n(-c2ccccc2)c2ccc(O)c(CN(C)C)c12	-1.8*	nt	i	-1.89	-0.7	?

Compound activity: PubChem BioAssay, several laboratories
